Screening data as filed in PubChem BioAssay.
CYP2C19 inhib: blockers of cytochrome P450 2C19 activity – biochemical, luminescence, ADME assay, primary screen; CYP2C19 Supersomes, luciferin-H EGE luminescence, 30 min; inhibition, % at 5 µM; 96,000 compounds, 21% hits;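 active = CYP2C19 inhibition above a set limit at 5 µM in the primary screen, cut at about 50% in these data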
Target sequence (P33261 whole entry, looked up): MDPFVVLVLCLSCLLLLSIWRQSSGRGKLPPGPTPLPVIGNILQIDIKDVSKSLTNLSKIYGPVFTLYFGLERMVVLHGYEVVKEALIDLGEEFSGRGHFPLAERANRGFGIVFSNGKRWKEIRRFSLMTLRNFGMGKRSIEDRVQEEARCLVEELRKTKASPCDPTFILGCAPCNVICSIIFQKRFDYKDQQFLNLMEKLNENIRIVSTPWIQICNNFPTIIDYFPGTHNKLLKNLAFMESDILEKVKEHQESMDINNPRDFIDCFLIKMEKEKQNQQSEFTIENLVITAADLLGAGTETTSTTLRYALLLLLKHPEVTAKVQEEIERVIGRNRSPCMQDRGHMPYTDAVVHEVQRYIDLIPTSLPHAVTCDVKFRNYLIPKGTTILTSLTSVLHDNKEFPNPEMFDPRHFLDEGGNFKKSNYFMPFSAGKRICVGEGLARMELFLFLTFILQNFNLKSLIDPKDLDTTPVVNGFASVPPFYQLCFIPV
PostGolgi ctrl: growth inhibition of yeast control strain, primary screen, counter-screen for post-Golgi transport modulator project | efflux-deficient yeast background strain, growth absorbance A615, 16 h | 98,000 compounds, 5% hits | AID 738, 2007 | inhibition, % at 10 µM
CYP2C9 inh: blockers of cytochrome P450 2C9 activity – biochemical, luminescence, ADME assay, primary screen; inhibition, % at 5 µM; 96,000 compounds, 20% hits; CYP2C9 Supersomes, luciferin-H conversion; P11712;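 active = blocking of liver enzyme CYP2C9 beyond about 50% at 5 µM, limit read from the data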
CYP2C19 act: human CYP2C19 activators, primary screen, biochemical, luminescence; 96,000 tested, under 10 active; recombinant CYP2C19, luciferin-H EGE luminescence; stronger effect = higher value; 0 = fully inhibited enzyme, 1 = untreated enzyme; Cytochrome P450 2C19 (Homo sapiens), P33261; activation factor at 5 µM; AID 1025, 2008;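 active = activation factor of at least 2 at 5 µM in the primary screen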
PostGolgi yeast: phenotypic screen on post-Golgi transport, primary screen. inhibition, % at 10 µM. 98,000 compounds, 0.9% hits. post-Golgi transport phenotypic cell assay;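 also: yeast cells grown in 1536-well plates; yeast grown about 18 h at 30C before absorbance read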
CYP2C9 activ: human CYP2C9 activators, primary screen, biochemical, luminescence. Cytochrome P450 2C9 (Homo sapiens), P11712. recombinant CYP2C9, luciferin-H conversion; stronger effect = higher value; factor 1 = untreated enzyme, 0 = blocked. activation factor at 5 µM. 96,000 compounds, 1.4% hits;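 active = activation factor of 2 or more for CYP2C9 at a 5 µM dose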
Hits are given with their value; n = inactive; x = no result given. Most compounds without a hit are left out; they make up all but 32% or so of the library. Rule as the data show it, unless noted: active = inhibition above about 30%; inactive = the rest.

SMILES	CYP2C19 inhib	PostGolgi ctrl	CYP2C9 inh	CYP2C19 act	PostGolgi yeast	CYP2C9 activ
O=C(Nc1ccc2c(c1)OCCO2)C1CCN(C(=O)c2ccccc2)CC1	n	31.0	x	n	n	x
COc1ccc(-c2[nH]c(-c3ccccc3)nc2SCC(=O)NCc2ccco2)cc1OC	n	n	n	n	n	n
N#CC1=C(N)NC(SCC(=O)c2ccc(Cl)cc2)=C(C#N)C12CCCC2	100.4	n	97.1	n	n	n
COC(=O)CS(=O)(=O)c1ccc2c(c1)CC(=O)N2	n	n	n	n	n	n
O=C(CCN1C(=O)c2cccc3cccc(c23)C1=O)N1CCN(Cc2ccc3c(c2)OCO3)CC1	n	n	n	n	n	n
NNC(=O)Cc1cn(-c2ncc(C(F)(F)F)cc2Cl)c2ccccc12	n	n	n	n	n	n
CCOC(=O)c1cc2sccc2n1CC(=O)Nc1ccc(OC)c(OC)c1	87	n	n	n	n	n
O=C(CCCCCNS(=O)(=O)c1ccc(Br)cc1)NCCN1CCOCC1	n	n	n	n	n	n
CN1C(=S)SC(N(O)C(=O)Nc2ccccc2)C1(C)C (stereo not given)	n	n	n	n	n	n
COC(=O)c1sc(NC(=O)CC(C)C)c(C(=O)OC)c1C	58.7	n	n	n	n	n
COc1ccc(-c2oc3ccccc3c(=O)c2OC(=O)c2ccc(C)cc2)cc1	84	n	89	n	n	n
C/C=C/Cn1c(SCc2ccc(Cl)cc2)nc2c1c(=O)[nH]c(=O)n2C	n	43	58	n	n	n
CO/N=C(/CS(=O)c1ccc(Br)cc1)c1ccc(OC)cc1 (stereo not given)	100.0	n	87.6	n	n	n
COC(=O)c1nnn(CC(=O)Nc2cccc(Cl)c2)c1C(=O)OC	79	n	70	n	n	n
N#Cc1nc(Cc2cccc3ccccc23)oc1NCCCN1CCOCC1	n	n	n	n	n	n
O=C(NC(C(=O)c1ccccc1)N1CCOCC1)c1cccs1 (stereo not given)	94	33	96	n	n	n
CN1C(=O)CSc2ccc(NC(=O)NCc3ccco3)cc21	n	n	n	n	n	n
CC(/C=C/c1ccccc1)NC(N)=O (stereo not given)	n	n	61	n	n	n
Cc1oc(CC(C)C)cc1C(=O)Nc1cccc2ccccc12	n	n	n	n	n	n
C=C(Cl)COc1ccc2c(CCCC)cc(=O)oc2c1	91	31	92	n	n	n
CC1=C(C(=O)OC(C)C)C(c2ccc(Br)s2)NC(=O)N1C (stereo not given)	99.3	n	87.7	n	n	n
COc1ccccc1CNC(=O)CCN1C(=O)COc2ccc(C)cc21	62	n	n	n	n	n
COc1ccc(CCNC(=O)CCC(=O)N2CCN(S(=O)(=O)c3ccccc3)CC2)cc1OC	n	n	n	n	n	n
Clc1ccccc1CSc1nnc(-c2cccnc2)n1Cc1ccco1	71.1	n	n	n	n	n
O=C(CN1CCC(n2nnc3cc(F)ccc32)CC1)Nc1ccc2c(c1)CCC2	n	n	n	n	n	n
SMILES	CYP2C19 inhib	PostGolgi ctrl	CYP2C9 inh	CYP2C19 act	PostGolgi yeast	CYP2C9 activ
CCOC(=O)c1ccc(NC(=O)CC2OCCN(CC)C2=O)cc1 (stereo not given)	n	35.0	n	n	n	n
Cc1ccnn1CCSCC(=O)O	n	n	n	n	n	n
CC(=O)Nc1ccc(OCC(O)CN2CCN(c3cccc(Cl)c3)CC2)cc1 (stereo not given)	n	n	56	n	n	n
CC1CN(C(c2cccs2)c2sc3ncnn3c2O)CC(C)O1 (stereo not given)	x	n	x	x	n	x
CC(C)n1cc(C(=O)c2cc(Br)ccc2O)cc(C#N)c1=O	98	n	88	n	n	n
Cc1cc(C)cc(NC(=O)c2snc3c(=O)[nH]cnc23)c1	n	n	n	n	n	n
COc1ccc(N2C(=NC(C)=O)SC3CS(=O)(=O)CC32)cc1OC (stereo not given)	n	n	n	n	n	n
Cn1c(=O)n(Cc2ccccc2)c2ccccc21	n	n	n	n	n	n
O=S(=O)(NC1CCCCC1)c1ccc(Br)cc1	80	32	n	n	n	n
COc1ccc(NC(C)=O)cc1NC(=O)CSc1nc2ncccc2[nH]1	n	n	56	n	n	n
O=C(CN1C(=O)NC2(CCCc3ccccc32)C1=O)N1CCc2ccccc2C1 (stereo not given)	53.6	n	59.0	n	n	n
CN1/C(=C/C2CC(=O)N(c3ccc([N+](=O)[O-])cc3)C2=O)C(C)(C)c2ccccc21 (stereo not given)	80	n	n	n	n	n
COc1ccc(C(=O)Nc2c3c(nn2-c2cccc(Cl)c2)CS(=O)C3)cc1 (stereo not given)	n	n	n	n	n	n
COc1ccc(C2(O)CCN(CCCCOc3ccccc3)CC2)cc1	n	n	n	n	n	n
CNC(=O)c1[nH]cnc1C(=O)Nc1cccc(OC)c1	66.6	n	n	n	n	n
Cc1[nH]c2ccccc2c1Cc1nnc(SCC(N)=O)o1	n	n	n	n	n	n
O=C(Nc1ccc(Cc2ccncc2)cc1)C1CCC(N2C(=O)C3C4C=CC(C5CC45)C3C2=O)CC1 (stereo not given)	n	n	74	n	n	n
Cc1ccc(C(=O)Nc2ccc(S(=O)(=O)N3CCc4ccccc4C3)cc2)o1	61	48	n	n	n	n
CC1CCN(S(=O)(=O)c2ccc(C(=O)OCc3ccc4c(c3)OCO4)cc2)CC1	n	n	n	n	n	n
CC(=O)NC1(C(F)(F)F)C(=O)N(Cc2ccccc2)C2=C1C(=O)CC(C)(C)C2 (stereo not given)	n	n	n	n	n	n
COc1ccc(NC(=O)C2CCCCN2S(=O)(=O)c2ccc(F)cc2)c(OC)c1 (stereo not given)	n	n	n	n	n	n
N#Cc1ccc(CSc2ncnc3c2cnn3Cc2ccccc2)cc1	n	38.6	n	n	n	n
O=C(Nc1ccccc1N1CCCC1)c1ccc(Br)o1	56.8	n	53.2	n	n	n
CCOc1ccccc1OCC(O)CNC (stereo not given)	n	n	n	n	n	n
c1ccc(C(c2ccccc2)c2nc(-c3cccnc3)no2)cc1	86	n	96	n	n	n
O=C(c1cc2ccccc2oc1=O)N(Cc1ccccc1)C1CCS(=O)(=O)C1 (stereo not given)	n	n	n	n	n	n
CN(Cc1ccccc1)S(=O)(=O)c1ccc(S(=O)(=O)N(Cc2ccc(F)cc2)C2CCCC2)cc1	n	n	58	n	n	n
CS(=O)(=O)N(CC(=O)Nc1ccc(C(N)=O)cc1)C1CCCCC1	n	n	n	n	n	n
O=C(NCCN1CCN(c2cccc(Cl)c2)CC1)C1CCCN(S(=O)(=O)c2cnc[nH]2)C1 (stereo not given)	n	n	n	n	n	n
